Only some compounds are listed: those with a hit (about 4.7% of all), similar ones and a draw of the others.
TRHR enhancer = qHTS for Small Molecule Agonists and Allosteric Enhancers of Human TRH Receptor: Primary Screen for Enhancers; Thyrotropin-releasing hormone receptor (Homo sapiens), P34981; TRHR cells, fluo-8 calcium fluorescence, EC20 TRH enhancement; enhancement, % at 2 µM; actives 0.66% (n = 360,000); in the data active means enhancement above about 30%; further: 0% is about no effect
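Enhancer read-out: after compound pinning and an initial kinetic agonist-mode read, an EC20 of TRH (10 nM final) was injected and fluo-8 calcium signal (Ex 480/Em 530) followed at 1 s/cycle for 100 cycles in TRHR-expressing cells.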
D1 antagonist = Antagonist of Human D 1 Dopamine Receptor: qHTS. D(1A) dopamine receptor (Homo sapiens), P21728. HEK293 TREx D1 cells, calcium flux, dopamine EC80; hits give low values. AID 504652, 2011. actives 3.2% (n = 360,000). activity change, negative = inhibition, % at 10 µM; in the data active means activity change below about -30%; further: on the % scale 0 is the no-effect control and ±100 the full control effect
Target sequence (P21728 whole entry, looked up): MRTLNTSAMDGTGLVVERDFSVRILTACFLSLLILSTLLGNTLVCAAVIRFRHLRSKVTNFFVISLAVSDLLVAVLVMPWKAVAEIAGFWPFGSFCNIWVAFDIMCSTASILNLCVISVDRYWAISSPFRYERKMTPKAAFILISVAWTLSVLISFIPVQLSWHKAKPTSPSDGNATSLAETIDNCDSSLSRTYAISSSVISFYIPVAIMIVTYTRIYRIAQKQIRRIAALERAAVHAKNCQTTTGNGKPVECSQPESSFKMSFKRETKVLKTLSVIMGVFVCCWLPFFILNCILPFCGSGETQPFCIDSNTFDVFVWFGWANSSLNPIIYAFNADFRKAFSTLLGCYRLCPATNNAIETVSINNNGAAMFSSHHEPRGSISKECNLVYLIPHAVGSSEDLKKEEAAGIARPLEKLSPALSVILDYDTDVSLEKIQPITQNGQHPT
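After overnight tetracycline induction at 30 C, force-coupled D1 HEK293 cells took up a no-wash calcium dye at room temperature. Compounds were added and monitored 180 s, and the response to EC80 dopamine was then recorded.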
D1 PAM = Potentiators of Human D1 Dopamine Receptor: qHTS. actives 0.036% (n = 360,000). HEK293 TREx D1 cells, calcium flux, dopamine EC20 potentiation. potentiation, % at 10 µM. AID 504651, 2011; in the data active means potentiation above about 30%; further: 0% is about no effect
D1 agonist = Allosteric Agonists of the Human D1 Dopamine Receptor: qHTS; D(1A) dopamine receptor (Homo sapiens), P21728; HEK293 T-REx D1 cells, calcium flux, agonist mode; activation, % at 2 µM; actives 1% (n = 360,000); AID 504660, 2011; further: 0% is about no effect
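Inducible HEK293 T-REx D1 cells, force-coupled to calcium signalling, were plated at 4000 cells/well with tetracycline and held overnight at 30 C. After no-wash calcium dye loading, compound-evoked calcium rise over 180 s flagged agonists.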
TRHR agonist = qHTS for Small Molecule Agonists and Allosteric Enhancers of Human TRH Receptor: Primary Screen for Agonists; Thyrotropin-releasing hormone receptor (Homo sapiens), P34981; TRHR cells, calcium flux fluo-8, FDSS agonist mode; activation, % at 2 µM; actives 0.18% (n = 360,000); AID 493084, 2011; further: 0% is about no effect
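In this calcium-flux screen, cells bearing human TRHR are dye-loaded with fluo-8, baselined for 10 cycles, then exposed to library compounds; positive kinetic calcium responses during the agonist phase mark hits, with TRH as control.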
Starred values were filed as active, the others as inactive; nt = no result shown. Unless noted, no stated cut-off is given here; in the data, active means activation above about 30%; inactive means the rest.

SMILES | TRHR enhancer | D1 antagonist | D1 PAM | D1 agonist | TRHR agonist
O=C(O)c1cc2cc(Oc3ccccc3)ccc2[nH]1 | -3.6 | -9.2 | -3.5 | 3.9 | 1.2
CCc1ccc(NC(=O)c2[nH]c(C)c(C(C)=O)c2C)cc1 | 0.3 | -38.7* | -9.0 | 19.4 | -0.8
CC1CCC(N2CC(=O)N(C3CCCC3)C(c3ccc(Cl)cc3)C2=O)CC1 (stereo unspecified) | 31.0* | 14.4 | -0.6 | -0.7 | -0.2
CC(COc1ccccc1)N1CCC(CO)(CCc2ccccc2)CC1 (stereo unspecified) | -0.1 | 8.8 | -6.2 | 35.1* | 0.9
COC(=O)C1=C(C)N(Cc2ccccc2)C(=NCC2CC2)N[C@H]1c1ccc(Br)cc1 | 31.5* | -79.9* | -7.0 | 15.4 | 4.9
COc1ccccc1CNC(=O)C1CCCN(S(=O)(=O)c2ccc3c(c2)oc(=O)n3C)C1 (stereo unspecified) | -2.1 | 2.3 | -3.2 | 3.1 | -0.6
O=C(COc1ccc(F)cc1)Nc1ccc(C(=O)OCc2cc(=O)n3nc(C4CC4)sc3n2)cc1 | -1.9 | 5.4 | -0.5 | -0.4 | 0.5
COc1ccccc1N1CCN(C(=O)C2C3C=CC4(CN(Cc5ccccc5Cl)C(=O)C24)O3)CC1 (stereo unspecified) | 2.5 | -34.6* | -8.5 | 2.7 | 0.2
Cc1cc(Br)cc2c1N(Cc1ccccc1OC(C)C)C(=O)C2=O | -8.3 | -50.6* | -0.7 | 0.6 | -1.3
S=c1[nH]c(-c2ccccc2)cn1/N=C/c1cccc2ccccc12 | 34.3* | -2.2 | 1.8 | 6.1 | 0.9
O=C(Nc1cc2c(cc1C(=O)c1ccc(Br)cc1)OCCO2)c1ccc(Cl)cc1 | -5.1 | 10.6 | -0.5 | 0.5 | -0.3
O=C(Nc1ccccc1N1CCN(C(=O)c2ccccc2)CC1)c1ccccc1Cl | 9.2 | -44.9* | -5.7 | 1.7 | -0.9
O=C(Nc1ccnn1C1CCN(Cc2cccc(O)c2)CC1)C1CCCC1 | 1.8 | -20.9 | -0.6 | 10.9 | 0.2
COCCNC(=O)C1CCC(CNS(=O)(=O)c2ccc3c(c2)CC(C)N3C(C)=O)CC1 (stereo unspecified) | -6.3 | 4.5 | -4.5 | 1.8 | 1.2
Cc1cc(/C=N/Nc2ccc([N+](=O)[O-])cn2)c(C)n1-c1ccccc1 | 0.2 | nt | -2.2 | 3.4 | 2.5
Cc1ccc(-c2cn(CCN)c(-c3ccc(Cl)nc3)n2)cc1 | 1.3 | 8.6 | -5.0 | -0.3 | -0.4
O=C(Cn1c(CO)nc2ccccc21)Nc1ccc2c(c1)OCCCO2 | 4.9 | 11.3 | -7.2 | 0.4 | 0.0
COCC(=O)N(Cc1cc2cc(C)ccc2[nH]c1=O)c1ccc(C)c(C)c1 | 30.8* | 6.1 | -0.8 | 0.6 | 0.1
CCOC(=O)c1ccccc1Nc1cc(C)nc2nc(-c3ccco3)nn12 | 4.4 | -31.9* | 2.2 | 74.0* | -0.7
CCCCNC(=O)Cn1nc(N2CCN(c3ccccc3OC)CC2)ccc1=O | 17.9 | -42.1* | -0.8 | 0.8 | -0.2
O=C(CCC(=O)c1ccc(F)cc1)Nc1cc(Cl)cc(Cl)c1 | -7.5 | -40.5* | -2.7 | 19.7 | 3.1
CNC(=O)COc1coc(CN2CCN(c3ccc(F)cc3)CC2)cc1=O | -2.8 | 11.2 | -3.4 | 4.6 | -0.2
Cc1cc(C)c2cc(C#N)c(N3CCCC3)nc2c1 | -0.6 | 1.0 | -3.2 | 3.1 | -2.8
COc1cc(OC)cc(-c2nc3nc(C)c(CCC(=O)Nc4cc(C)cc(C)c4)c(C)n3n2)c1 | 5.6 | -13.5 | -4.3 | 1.0 | 0.1
Cc1nc2c(-c3ccccc3)c[nH]n2c(=O)c1Cc1ccccc1 | 8.8 | -20.1 | nt | 36.5* | -1.2
COc1ccccc1CNC(=O)COCc1cc(-c2ccc3c(c2)OCO3)on1 | -0.1 | 2.5 | -0.6 | -2.0 | -0.5
Nc1cc(-c2ccccc2)c[nH]c1=O | 0.7 | 10.0 | 8.8 | 4.3 | 1.4
O=C(CN1CCC(C(=O)c2ccc(F)cc2)CC1)Nc1ccc(F)cc1 | -8.9 | -7.1 | -6.5 | 7.5 | -0.4
Cc1ccc(-c2nc(C)c(CCNS(=O)(=O)c3ccccc3F)s2)cc1 | -1.7 | 3.6 | -4.0 | 8.4 | 0.4
COc1cc(/C=N/NC(=O)C[n+]2ccccc2)cc(OC)c1OC(C)=O | 1.8 | -79.4* | -10.8 | 0.6 | 0.5
